Results taken from PubChem BioAssay (NCI).
This is part of a sample that, as a whole, favours compounds with a hit. Of some 83,000 tested, about 20% had one in any assay.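 Note: values are percent growth. 100 is the growth of untreated cells, values between 100 and 0 indicate rising inhibition; between -100 and 0 indicates cell death.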 Active and inactive are the calls of the source. The calls were made as follows: active = growth percent below 10; inactive = the rest.

Test system: HL-60(TB) leukemia
Assay: NCI-60 one-dose screen, 48 h (100 = growth as untreated, 0 = no growth, -100 = all killed)
Details: 10 µM unless noted

SMILES	growth
COc1ccc(NC(=O)c2sc3nc(C)c(C(=O)c4ccccc4)cc3c2N)cc1	78.8% (inactive)
O=C(Nc1cccc2c(O)c(N=Nc3ccc(S(=O)(=O)Nc4nccs4)cc3)cc(N=Nc3ccc(S(=O)(=O)Nc4nccs4)cc3)c12)C(Cl)Cl	102% (inactive)
Cc1ccccc1-c1nc(C(Cl)Cl)nc2cc(-c3ccccc3)nn12	92% (inactive)
Cc1ccc(N/N=C(/C(=O)c2ccc(Cl)cc2)c2nc(C)cc(=O)[nH]2)cc1	109% (inactive)
CCCCOc1cc(C(=O)NCCN(CC)CC)c2ccccc2n1	96.7% (inactive)
COc1ccc(C(O)c2cc3c(N)c(C(=O)Nc4cccc5ccccc45)sc3nc2C)cc1 (stereo not given)	-1.39% (active)
CC1SC(c2ccc(OCc3ccccc3)cc2)N(NC(=O)C(O)(c2ccccc2)c2ccccc2)C1=O (stereo not given)	14.5% (inactive)
Cn1/c(=N\N=C\c2ccccc2OCCO)sc2ccccc21	92.5% (inactive)
CCC/C=C(/C(C)=O)C(=O)OCC	93.2% (inactive)
O=c1ccc2nc(-c3ccccn3)nn(-c3ccccc3)c-2c1	31.1% (inactive)
O=C1NC(=O)C(c2coc3cc(Br)ccc23)=C1c1c[nH]c2ccccc12	13.1% (inactive)
C=C1CC[C@@H]2[C@](C)(COC(C)=O)[C@H](OC(C)=O)CC[C@@]2(C)[C@@H]1CC(NCc1ccc(F)cc1)C1=CCOC1=O (stereo not given in full)	-9.52% (active)
Nc1ccc(S(=O)(=O)O)c2cc(S(=O)(=O)O)cc(O)c12	99.2% (inactive)
CC(=O)c1c[nH]c2ccc(-c3ccnc(Nc4ccc(NC(=O)C5CCCC5)c(CN5CCOCC5)c4)n3)cc12	-31.5% (active)
Cc1nc(NC(=O)COc2ccc(/C=C3\Cc4ccc(Cl)cc4C3=O)cc2)sc1C	86.5% (inactive)
CC(=O)Nc1ccc2c(c1)/C(=C\C=C/c1ccc([N+](C)(C)C)cc1)c1ccccc1-2	43.7% (inactive)
COc1ccc2[nH]c(-c3ccccc3)c(/C=C(\C#N)S(=O)(=O)c3ccccc3)c2c1	1.53% (active)
Nc1cc(F)ccc1[N+](=O)[O-]	115% (inactive)
O=C1/C(=C\C(Cl)=C/c2ccc([N+](=O)[O-])cc2)SC(=S)N1CCc1ccc(O)cc1	2.21% (active)
CCN(CC)CCSCCCNc1c(C)cnc2cc(Cl)ccc12	69.1% (inactive)

SMILES	growth
CCN(CC)CCCNc1nc2ccccc2c2c(=O)c3cc(Cl)ccc3sc12	64.5% (inactive)
Cc1ccc(C)c2c1sc1nc(N3CCOCC3)c(C#N)c(=O)n12	93.4% (inactive)
O=C(Nc1ccccc1O)c1ccc(CNC(=O)c2ccsc2Nc2ccnc(C(F)(F)F)c2)cc1	7.44% (active)
CC1(C)C(=O)/C(=C\c2cccnc2)C[C@]2(C)[C@H]3CC[C@@H]4[C@H]5[C@H](C(=O)/C=C/c6cccnc6)CC[C@]5(C(=O)O)CC[C@@]4(C)[C@]3(C)CC[C@@H]12	0.806% [100 µM] (active)
Clc1ccc2c(NCCNc3nc(N4CCOCC4)nc4ccccc34)ccnc2c1	-65.4% (active)
c1ccc2cc(Cn3c(-c4cccc5ccccc45)[n+](Cc4ccc5ccccc5c4)c4c5ccccc5c5ccccc5c43)ccc2c1	-54.6% (active)
COC(=O)CCc1cc(O)c2c(c1)[C@@H](C(=O)OC)[C@H](c1ccc(O)c(O)c1)O2	9.9% (active)
CC1(Cc2ccccc2)CC2=C(C(=O)O1)C(c1ccccc1)NC(=O)N2 (stereo not given)	-25.1% (active)
Cc1nnc(Nc2ccc(NC(=O)Nc3ccc(Cl)cc3)cc2)c2ccccc12	-34.8% (active)
CNC(=O)c1cccc(Cn2nc(C)c(NC(=O)c3ccc(COc4ccc(C(F)(F)F)cc4C)cc3)c2C)c1	47.1% (inactive)
COc1cccc2cc(N(C)c3nc(C)nc4c3CCC4)ccc12	-8.85% (active)
C#Cc1cccc(Nc2nc(Cl)nc3cc(NC(=O)CCl)ccc23)c1	-45.8% (active)
CCCN(CCC)CCCNC(=O)c1cc2c(-c3ccc(OC)c(OC)c3)nn(C)c2s1	-13.4% (active)
O=S1(=O)N(CCNc2nccc(-c3c(-c4cccc(O)c4)nc4sccn34)n2)CCN1Cc1ccccc1	91.8% (inactive)
O=C1Nc2ccccc2/C1=C/c1cn(C(=O)c2ccc(Cl)cc2)c2ccccc12	150% (inactive)
Cn1cc(C(=O)c2nc(-c3c[nH]c4ccc(Br)cc34)no2)c2cc(F)ccc21	94.7% (inactive)
O=C1c2cccc3c(-c4ccc(-c5nc6c7ccccc7c7ccccc7c6[nH]5)cc4)ccc(c23)C(=O)N1CCN1CCNCC1	82.5% (inactive)
C=CC(=O)N(C)[C@H]1C[C@H]2OC(C)(C1OC)n1c3ccccc3c3c4c(c5c6ccccc6n2c5c31)C(=O)NC4 (stereo not given in full)	-11.2% (active)
COc1ccc(C(=O)/C=C/c2cc(-c3ccc4c(c3)OCO4)n[nH]2)cc1OC	42.9% (inactive)
CCOC(=O)c1ccccc1-c1c2ccc(=[N+](C)C)cc-2oc2cc(N(C)C)ccc12	-14.3% (active)
